According to PubChem BioAssay:
Active and inactive are the calls of the source.

How the values were obtained:
[1] = binders of probe aFSTL3 on microarray, primary screen, stem cell growth factor project, biochemical, small-molecule microarray, fluorescence 635/667 (AID 1064); conditions: higher = more signal;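 further: measures binding of the biotinylated anti-FSTL3 antibody to printed compounds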
[2] = binders from COS7 lysate, DM2A8 probe, primary screen, torsin A project, cell lysate, small-molecule microarray, fluorescence 635/667 (AID 1065); conditions: higher = more signal, COS7 lysate expressing mutant human TOR1A
[3] = binders of probe aFGF2 on microarray, primary screen, stem cell growth factor project, biochemical, small-molecule microarray, fluorescence 635/667 (AID 1067); conditions: higher = more signal;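 further: measures binding of biotinylated aFGF2 protein to printed compounds on slides; z-score merges feature fluorescence and signal-to-noise across triplicate slides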
[4] = binders of probe aFGF10 on microarray, primary screen, stem cell growth factor project, biochemical, small-molecule microarray, fluorescence 635/667 (AID 1071); conditions: higher = more signal;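 further: score merges 667 nm spot intensity and signal to noise from triplicate slides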
[5] = molecular target: Neurogenic locus notch homolog protein 2 (Homo sapiens) (UniProt Q04721); test: Notch2 binders on small-molecule microarrays, primary screen, biochemical, small-molecule microarray, 635 nm fluorescence, stem cell growth factors (AID 1073); conditions: Notch2 binding, higher = more signal
[6] = molecular target: Pro-neuregulin-1, membrane-bound isoform (Homo sapiens) (UniProt Q02297); test: NRG1 binders on small-molecule microarrays, primary screen, psychiatric disease protein project, biochemical, small-molecule microarray, fluorescence 635/667 (AID 1075); conditions: NRG1 binding, 635 nm fluorescence, higher = more signal;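 further: score combines 667 nm spot fluorescence with signal to noise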
Sequence of Pro-neuregulin-1, membrane-bound isoform (Homo sapiens) (Q02297 whole entry, looked up, the tested form may be a part, canonical isoform): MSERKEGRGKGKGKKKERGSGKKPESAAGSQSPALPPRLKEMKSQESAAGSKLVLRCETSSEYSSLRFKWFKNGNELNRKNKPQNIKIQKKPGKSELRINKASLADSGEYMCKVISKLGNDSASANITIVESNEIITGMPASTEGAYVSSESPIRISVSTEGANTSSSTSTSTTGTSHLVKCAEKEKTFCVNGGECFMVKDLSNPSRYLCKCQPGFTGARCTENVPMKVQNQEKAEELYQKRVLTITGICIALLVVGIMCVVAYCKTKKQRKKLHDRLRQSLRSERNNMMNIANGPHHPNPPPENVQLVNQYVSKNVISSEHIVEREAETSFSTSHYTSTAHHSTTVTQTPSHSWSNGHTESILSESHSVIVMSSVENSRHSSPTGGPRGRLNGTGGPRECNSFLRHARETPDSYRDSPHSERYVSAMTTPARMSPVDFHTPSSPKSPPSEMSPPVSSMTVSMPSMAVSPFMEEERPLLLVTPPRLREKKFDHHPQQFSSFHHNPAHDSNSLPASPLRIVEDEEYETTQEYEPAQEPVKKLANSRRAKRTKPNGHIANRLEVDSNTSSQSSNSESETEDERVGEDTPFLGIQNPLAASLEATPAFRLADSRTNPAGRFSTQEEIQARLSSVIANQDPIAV

[7] = test system: Neuregulin-1 EGF-like domain; test: binders of neuregulin-1 EGF-like domain, primary screen, biochemical, small-molecule microarray, 635 nm fluorescence (AID 1081); conditions: small-molecule microarray binding, higher = more signal;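 further: binding of the protein to compounds printed on small-molecule microarray slides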
[8] = FRG1 promoter luciferase signal modulators, primary screen, FRG1 inhibition for FSHD, cell-based, C2C12 myotubes, firefly/Renilla luciferase, luminescence (AID 1084); conditions: higher = more signal, called active from +8 up or from −8 down
[9] = binders of probe aFST on microarray, primary screen, stem cell growth factor project, biochemical, small-molecule microarray, fluorescence 635/667 (AID 1086); conditions: higher = more signal;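 further: score merges 667 nm fluorescence with signal-to-noise of each printed compound spot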
[10] = binders of probe aHhip on microarray, primary screen, stem cell growth factor project, biochemical, small-molecule microarray, fluorescence 635/667 (AID 1087); conditions: higher = more signal;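 further: score merges spot fluorescence at 667nm with spot signal to noise ratio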
[11] = test system: PRMT1 (protein arginine N-methyltransferase 1); test: PRMT1 binders on small-molecule microarrays, primary screen, biochemical, small-molecule microarray, 635 nm fluorescence (AID 1088); conditions: small-molecule microarray binding, higher = more signal;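 further: binding of Prmt1 protein to compounds spotted on small-molecule microarray slides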
[12] = yeast growth modulation, basal conditions, primary screen, YJM789 clinical isolate, OD600, 24 h (AID 1089);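 further: growth of clinical yeast isolate S. cerevisiae YJM 789 seeded 1000 cells per well; test concentration not given here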; conditions: S. cerevisiae YJM789 growth, higher = more signal, called active from +8 up or from −8 down
[13] = fission yeast growth modulation, primary screen, strain 972, OD600, 24 h, no modulator (AID 1090);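 further: basal condition with compound alone and no growth modifier present; test concentration not given here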; conditions: S. pombe 972 growth, higher = more signal, called active from +8 up or from −8 down
[14] = S. cerevisiae growth modulation with rapamycin, primary screen, strain BY4716, OD600, 96 h (AID 1091); conditions: higher = more signal, called active from +8 up or from −8 down; further: test concentration not given here
[15] = molecular target: Torsin-1A-interacting protein 2 (Homo sapiens) (UniProt Q8NFQ8); test: LULL1 binders on small-molecule microarray, primary screen, cell lysate, human LULL1 lysate, 635/667 nm fluorescence (AID 1092); conditions: hLULL1 lysate binding, 635 nm fluorescence, higher = more signal;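 further: probe is lysate of COS7 cells overexpressing human LULL1; score merges per-feature 667 nm fluorescence with signal-to-noise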
Sequence of Torsin-1A-interacting protein 2 (Homo sapiens) (Q8NFQ8 whole entry, looked up): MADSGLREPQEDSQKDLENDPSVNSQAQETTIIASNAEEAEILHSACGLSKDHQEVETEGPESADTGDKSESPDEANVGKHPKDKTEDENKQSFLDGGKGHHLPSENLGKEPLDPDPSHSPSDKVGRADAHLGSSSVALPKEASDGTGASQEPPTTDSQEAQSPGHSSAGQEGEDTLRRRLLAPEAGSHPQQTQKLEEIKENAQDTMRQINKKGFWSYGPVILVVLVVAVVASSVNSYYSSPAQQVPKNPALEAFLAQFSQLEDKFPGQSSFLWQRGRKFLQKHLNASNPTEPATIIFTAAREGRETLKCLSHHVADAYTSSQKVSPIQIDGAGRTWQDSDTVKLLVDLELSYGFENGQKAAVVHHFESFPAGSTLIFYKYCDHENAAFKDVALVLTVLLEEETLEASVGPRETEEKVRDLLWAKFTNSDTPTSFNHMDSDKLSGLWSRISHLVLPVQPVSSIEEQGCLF

[16] = E. coli growth modulation, two-sided OD650, primary screen, E. coli filamentation project, strain DRC41, 24 h (AID 1093); conditions: OD650, 24 h, higher = more signal, called active from +8 up or from −8 down;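 further: MC1000 strain lacking acrAB efflux and sulA so SOS filamentation is blocked; test concentration not given here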
[17] = small-molecule microarray binders of probe aLefty2, primary screen, biochemical, biotinylated probe, 635/667 nm fluorescence (AID 1094); conditions: higher = more signal;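 further: score merges spot fluorescence near 667 nm with spot signal-to-noise ratio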
[18] = test system: Noggin (protein binding on small-molecule microarray); test: Noggin binders on small-molecule microarray, primary screen, biochemical, 635/667 nm fluorescence (AID 1095); conditions: 635 nm fluorescence, higher = more signal;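 further: score merges 667 nm feature fluorescence with signal to noise over triplicate slides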
[19] = molecular target: Neurogenic locus notch homolog protein 3 (Homo sapiens) (UniProt Q9UM47); test: NOTCH3 binders on small-molecule microarray, primary screen, biochemical, 635/667 nm fluorescence (AID 1096); conditions: NOTCH3 binding, 635 nm fluorescence, higher = more signal
Sequence of Neurogenic locus notch homolog protein 3 (Homo sapiens) (Q9UM47 whole entry, looked up): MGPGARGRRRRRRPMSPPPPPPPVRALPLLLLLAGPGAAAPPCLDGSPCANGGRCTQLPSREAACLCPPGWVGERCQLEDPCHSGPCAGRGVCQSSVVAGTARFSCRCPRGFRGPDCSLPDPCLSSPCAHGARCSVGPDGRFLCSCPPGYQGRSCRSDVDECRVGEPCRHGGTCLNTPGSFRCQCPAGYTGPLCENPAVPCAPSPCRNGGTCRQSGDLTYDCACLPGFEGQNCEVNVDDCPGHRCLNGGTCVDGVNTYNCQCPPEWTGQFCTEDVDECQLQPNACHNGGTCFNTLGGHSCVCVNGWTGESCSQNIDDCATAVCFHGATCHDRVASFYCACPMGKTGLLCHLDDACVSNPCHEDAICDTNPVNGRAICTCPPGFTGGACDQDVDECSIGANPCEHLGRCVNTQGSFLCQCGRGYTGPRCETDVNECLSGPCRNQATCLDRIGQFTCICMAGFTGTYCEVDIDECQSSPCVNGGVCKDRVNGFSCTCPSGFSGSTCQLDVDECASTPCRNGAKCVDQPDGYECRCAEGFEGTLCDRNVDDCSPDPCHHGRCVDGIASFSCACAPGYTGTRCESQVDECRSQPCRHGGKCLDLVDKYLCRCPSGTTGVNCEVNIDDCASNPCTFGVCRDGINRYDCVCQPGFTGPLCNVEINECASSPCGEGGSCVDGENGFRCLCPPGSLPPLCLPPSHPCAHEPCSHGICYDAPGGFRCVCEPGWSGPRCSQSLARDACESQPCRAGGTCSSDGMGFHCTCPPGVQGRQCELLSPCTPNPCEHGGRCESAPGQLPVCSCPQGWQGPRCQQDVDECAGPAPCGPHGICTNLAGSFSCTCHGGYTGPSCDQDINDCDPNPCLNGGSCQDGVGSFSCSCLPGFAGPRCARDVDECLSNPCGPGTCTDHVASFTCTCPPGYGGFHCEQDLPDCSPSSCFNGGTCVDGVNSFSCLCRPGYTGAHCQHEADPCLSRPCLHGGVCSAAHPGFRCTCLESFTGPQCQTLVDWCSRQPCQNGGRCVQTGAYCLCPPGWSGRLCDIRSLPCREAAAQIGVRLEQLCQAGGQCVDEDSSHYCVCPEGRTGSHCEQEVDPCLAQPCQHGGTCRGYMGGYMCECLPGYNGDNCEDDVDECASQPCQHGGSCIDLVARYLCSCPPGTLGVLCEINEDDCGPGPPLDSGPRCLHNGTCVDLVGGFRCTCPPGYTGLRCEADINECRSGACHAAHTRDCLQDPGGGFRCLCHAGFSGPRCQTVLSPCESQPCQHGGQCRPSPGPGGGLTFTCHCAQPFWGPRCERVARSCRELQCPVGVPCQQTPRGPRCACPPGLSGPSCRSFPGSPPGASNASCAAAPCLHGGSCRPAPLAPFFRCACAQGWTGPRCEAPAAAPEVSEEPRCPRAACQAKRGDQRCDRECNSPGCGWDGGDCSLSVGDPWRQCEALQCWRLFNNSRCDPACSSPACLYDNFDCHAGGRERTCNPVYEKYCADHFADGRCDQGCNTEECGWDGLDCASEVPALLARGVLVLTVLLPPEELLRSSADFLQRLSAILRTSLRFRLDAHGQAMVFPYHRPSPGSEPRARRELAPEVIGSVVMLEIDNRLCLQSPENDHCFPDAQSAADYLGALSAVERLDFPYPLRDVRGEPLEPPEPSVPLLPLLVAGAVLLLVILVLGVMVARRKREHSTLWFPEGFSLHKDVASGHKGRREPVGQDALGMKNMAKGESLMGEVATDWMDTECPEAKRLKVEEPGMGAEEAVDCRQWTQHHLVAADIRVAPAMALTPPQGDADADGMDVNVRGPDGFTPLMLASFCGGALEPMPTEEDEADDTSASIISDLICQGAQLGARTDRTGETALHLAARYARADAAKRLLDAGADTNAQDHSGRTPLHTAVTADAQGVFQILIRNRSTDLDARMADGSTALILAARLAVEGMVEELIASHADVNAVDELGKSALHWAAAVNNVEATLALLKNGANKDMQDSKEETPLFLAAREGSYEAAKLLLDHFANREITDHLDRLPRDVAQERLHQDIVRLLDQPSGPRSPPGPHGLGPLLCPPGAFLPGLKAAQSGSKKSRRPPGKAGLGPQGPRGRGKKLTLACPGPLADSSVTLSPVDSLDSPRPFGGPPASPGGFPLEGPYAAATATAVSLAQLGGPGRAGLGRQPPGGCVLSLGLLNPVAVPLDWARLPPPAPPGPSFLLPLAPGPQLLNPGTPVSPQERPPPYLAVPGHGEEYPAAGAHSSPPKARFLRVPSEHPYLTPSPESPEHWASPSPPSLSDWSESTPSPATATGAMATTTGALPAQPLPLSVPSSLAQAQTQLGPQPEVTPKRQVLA

[20] = small-molecule microarray binders of probe aEGFR, primary screen, biochemical, biotinylated probe, 635/667 nm fluorescence (AID 1097); conditions: higher = more signal;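 further: probe is a biotinylated anti-EGFR antibody binding compounds printed on slides; score combines fluorescence near 667 nm and signal to noise of each spot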

| SMILES | composite z-score [1] | composite z-score [2] | composite z-score [3] | composite z-score [4] | composite z-score [5] | composite z-score [6] | composite z-score [7] | z-score [8] | composite z-score [9] | composite z-score [10] | composite z-score [11] | z-score [12] | z-score [13] | z-score [14] | composite z-score [15] | z-score [16] | composite z-score [17] | composite z-score [18] | composite z-score [19] | composite z-score [20] |
| --- | --- | --- | --- | --- | --- | --- | --- | --- | --- | --- | --- | --- | --- | --- | --- | --- | --- | --- | --- | --- |
| Cc1c(NC(=O)/C(C#N)=C/C=C/c2ccccc2)c(=O)n(-c2ccccc2)n1C | -0.438 | -0.0022 | -0.0035 | 0.286 | 0.654 | 0.757 | 0.825 | 4.07 (inactive) | 0.003 | 0.237 | 0.311 | 0.243 (inactive) | -0.678 (inactive) | 0.561 (inactive) | 0.396 | 1.94 (inactive) | -0.31 | 0.244 | 0.478 | -0.0293 |
| COC(=O)[C@@]1(Cc2ccc(F)cc2)[C@H]2c3cc(C(=O)N4CCCC4)n(Cc4ccc(Cl)c(C(F)(F)F)c4)c3C[C@H]2CN1C(=O)c1ccccc1 | 2 | 0.554 | 0.713 | 1.04 | 1.73 | 1.61 | 1.14 | 0.339 (inactive) | 2.44 | 3.55 | 0.444 | 0.307 (inactive) | 2.12 (inactive) | 3.84 (inactive) | 3.26 | -0.482 (inactive) | 1.12 | -0.21 | 1.07 | 0.915 |
| C=C(CCCC)C(=O)CC[C@H](OC(C)=O)c1ccc(CO)o1 | -0.282 | 0.0494 | -0.0985 | -0.0414 | -0.366 | -0.119 | 0.798 | -0.463 (inactive) | -0.402 | -0.0994 | 1.47 | 1.04 (inactive) | -1.43 (inactive) | -0.181 (inactive) | 0.616 | 1.38 (inactive) | -0.0339 | 0.53 | 0.137 | -0.182 |
| CN1C(=O)C2C=CC(C(O)C(C)(C)C)N(Nc3ccccc3)C2C1=O (stereo not given) | 0.207 | -0.565 | -0.14 | -0.181 | 0.0262 | 1.4 | 0.291 | -0.269 (inactive) | 0.0082 | -0.173 | -0.316 | 0.392 (inactive) | 1 (inactive) | 0.949 (inactive) | 3.16 | -0.971 (inactive) | -0.266 | -0.611 | -0.784 | -0.19 |
| [N-]=[N+]=NCc1ccccc1[C@H]1OC(c2ccc(OCCCO)cc2)=N[C@@]1(Cc1ccccc1)C(=O)O | 0.227 | 0.325 | -0.0586 | 0.345 | 0.653 | 1.1 | 0.97 | 1.82 (inactive) | 0.554 | -0.0994 | 1.55 | -0.36 (inactive) | -2.06 (inactive) | -0.759 (inactive) | 2.81 | -0.395 (inactive) | 0.0869 | 0.462 | 0.502 | 0.346 |
| [N-]=[N+]=NCc1ccccc1C[C@]1(C(=O)NCc2ccccc2)COC(c2ccc(OCCCO)cc2)=N1 | 0.0555 | 0.808 | 0.0111 | 0.157 | 0.472 | 1.17 | 0.931 | -3.06 (inactive) | 0.534 | -0.166 | 1.01 | 1.67 (inactive) | 0.816 (inactive) | 36 (active) | 3.12 | 1.21 (inactive) | -0.0438 | 0.0869 | -0.146 | -0.0828 |
| O=C1[C@H]2C=C(Br)[C@H](C[C@@H]2OCCOCCO)[C@@]12CO2 | 0.0321 | -0.0798 | -0.103 | 0.373 | 0.473 | -0.151 | 0.437 | -0.0763 (inactive) | 0.0751 | -0.0994 | -0.223 | 0.85 (inactive) | 0.397 (inactive) | 1.19 (inactive) | 0.0385 | -0.922 (inactive) | -0.111 | 0.595 | 0.235 | 0.0974 |
| COc1ccc(C(=O)Nc2cccc(CN3C(=O)[C@@]4(O[C@@H](CC(=O)N5Cc6ccccc6C[C@H]5CO)[C@H]([Si](C)(C)c5ccc(OC)cc5)[C@H]4C)c4ccccc43)c2)cc1 | 0.0279 | 1.09 | -0.0924 | 0.505 | 0.493 | 0.598 | 1.25 | -2.95 (inactive) | 0.349 | -0.0994 | 1.55 | -1.26 (inactive) | 0.166 (inactive) | 1.22 (inactive) | 1.71 | -0.209 (inactive) | 0.0327 | 1.25 | 0.893 | 0.0276 |
| COc1cc(CO)cc(I)c1O[C@H]1C=C(C(=O)NCCO)C[C@@H](N(CCc2cccc(F)c2)C(=O)CCC2CCCC2)[C@@H]1O | 0.0822 | 0.825 | 0.195 | 0.146 | 0.0011 | 1.27 | 1.29 | -4.64 (inactive) | 0.336 | 0.219 | 1.55 | 0.645 (inactive) | -6.99 (inactive) | -1.02 (inactive) | 1.7 | 0.0555 (inactive) | -0.0632 | 1.91 | 0.922 | -0.0302 |
| O=C1C2C=CC(C(O)c3ccc(-c4ccccc4)s3)N(Nc3ccccc3F)C2C(=O)N1c1ccccc1 (stereo not given) | 0.623 | 0.0116 | 0.0352 | 0.243 | 1.58 | 1.65 | 1.28 | 1.72 (inactive) | 0.955 | -0.0296 | 1.33 | 0.264 (inactive) | 0.167 (inactive) | 1.58 (inactive) | 2.85 | -1.82 (inactive) | 0.207 | -0.243 | 1.02 | 0.232 |
| COc1ccc([Si](C)(C)[C@H]2[C@H](CC(=O)N(CCO)Cc3ccccc3)O[C@@]3(C(=O)N(Cc4cccc(N5C(=O)c6cccc7cccc5c67)c4)c4ccccc43)[C@@H]2C)cc1 | -0.184 | 0.199 | -0.0664 | 0.202 | -0.588 | 0.824 | 1.2 | -3.13 (inactive) | -0.246 | -0.236 | 1.19 | -1.64 (inactive) | -0.897 (inactive) | 2.79 (inactive) | 1.72 | 1.02 (inactive) | -0.0158 | 0.315 | 0.228 | -0.378 |
| COc1ccc([Si](C)(C)[C@@H]2[C@@H](CCO)O[C@]3(C(=O)N(Cc4cccc(N(C=O)c5ccccc5)c4)c4ccccc43)[C@H]2C)cc1 | 0.318 | 0.526 | -0.0784 | -0.126 | 0.199 | 0.835 | 0.787 | -0.198 (inactive) | 0.316 | 0.0524 | 1.12 | 1.35 (inactive) | 0.946 (inactive) | 9.98 (active) | 0.745 | 1.03 (inactive) | -0.0719 | 0.145 | 0.258 | -0.201 |
